The text below walks through data of PubChem BioAssay (NCI).

Compounds without any hit were thinned out: in the full panel of roughly 83,000, 20% have a hit.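 Testing used 96-well plates and a 48-hour single-concentration exposure. Example: -40 means 40% of the starting cells died.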 Unmarked numbers belong to inactive results. Active and inactive are the calls of the source. Rule for the calls: active = growth percent below 10; inactive = the rest.

Holding throughout (assay): NCI-60 one-dose screen, 48 h (100 = growth as untreated, 0 = no growth, -100 = all killed)
Holding throughout (settings): 10 µM unless noted

For assay [1], the system named is DU-145 prostate.
Assay [2] relates to K-562 leukemia.
The subject of assay [3] is MALME-3M melanoma.
Assay [4] has as its system MDA-MB-231 breast.
The subject of assay [5] is RXF 393 renal.
For assay [6], the system named is SF-268 CNS.
The test system of assay [7] is SF-295 CNS.
Assay [8] relates to SF-539 CNS.
The subject of assay [9] is UACC-257 melanoma.
Assay [10] deals with M14 melanoma.
The subject of assay [11] is HCT-15 colon.
The subject of assay [12] is HT29 colon.
The test system of assay [13] is SNB-75 CNS.
Assay [14] concerns SNB-19 CNS.
Assay [15] deals with U251 CNS.
For assay [16], the system named is PC-3 prostate.
Assay [17] has as its system SK-MEL-5 melanoma.
Assay [18] concerns UACC-62 melanoma.
Assay [19] deals with LOX IMVI melanoma.
Assay [20] relates to SK-MEL-28 melanoma.

Take `O=C(Nc1cccc(-c2ccc(N3CCOCC3)nn2)c1)Nc1cccc(C(F)(F)F)c1`: the growth was 80.5% in [1]; 46.1% in assay [2]; 89.5% in assay [3]; 80.1% in [4]; 81.5% in [5]; 91.2% in assay [6]. The growth in assay [7] is 52%; in assay [8], 89.1%; in [9], 69.7%; in assay [10] it was 63.1%; in [11] it was 68.3%; in assay [12], 91.2%. The growth in assay [13] is 111%; in assay [14] it was 86.6%; in assay [15], 71.2%; in [16] it was 31.4%; in assay [17], 41.9%; in assay [18], 43.2%. Also, the growth in assay [19] was 70.2%; in assay [20] it was 88.7%.

Take `COc1ccc(C2=C(Nc3ccc(C(=O)Nc4ccccc4)cc3)C(=O)N(C)C2=O)cc1`: the growth was 98% in assay [1]; 81.5% in assay [2]; 93.7% in [3]; 83.2% in assay [4]; 105% in assay [5]; 97.1% in assay [6]. The growth in [7] is 98.9%; in [8] it was 97.6%; in [9] it was 87.6%; in [10], 99.9%; in assay [11], 89.1%; in assay [12] it was 84%. Also, the growth in assay [13] was 88.9%; in assay [14] it was 95.3%; in [15], 95.4%; in assay [16], 80.7%; in assay [17], 96.2%; in assay [18], 92.3%. Moreover, the growth was 84.6% in assay [19] and 111% in assay [20].

Turning to `O=[N+]([O-])c1cccc(-c2nc3cc4nc5ccccc5[nH]c4cc3n2)c1`, the growth in assay [1] was 106%; in [2], 90.9%; in assay [3] it was 113%; in assay [4] it was 110%; in assay [5] it was 115%; in [6] it was 98.2%. In addition, the growth was 100% in assay [7]; 106% in assay [8]; 98.3% in [9]; 103% in assay [10]; 99.5% in [11]; 100% in [12]. Moreover, the growth in assay [13] was 101%; in assay [14], 102%; in assay [15] it was 98.2%; in [16], 93.2%; in assay [17] it was 96.4%; in assay [18], 97.5%. The growth in assay [19] is 99.8%; in assay [20], 113%.

With `COc1cccc(/C=C2\COc3ccc(O)c(O)c3C2=O)c1`, the growth in [1] is 4.84% (active); in [2], 11.7%; in assay [3], -26.3% (active); in [4] it was 0.944% (active); in assay [5] it was -18.7% (active); in [6] it was 5.27% (active). For the same molecule, the growth in [7] was 79.1%; in assay [8], -54.7% (active); in assay [9] it was 28.1%; in [10], 26%; in [11] it was 1.4% (active); in assay [12], 8.58% (active). Moreover, the growth is 11.5% in [13]; 35.4% in assay [14]; 3% (active) in [15]; -10.5% (active) in assay [16]; 40.4% in assay [17]; -6.3% (active) in [18]. The growth in [19] was -82.3% (active); in assay [20] it was 32.1%.

As for `O=S(=O)(Nc1ccc(Cl)c(C(F)(F)F)c1)c1ccc(-c2cnc(C3CC3)o2)cc1`, the growth was 15.5% in assay [1]; 5.12% (active) in [2]; 28.7% in assay [3]; 15.6% in assay [4]; 8.55% (active) in assay [5]; 13.7% in [6]. For the same molecule, the growth in assay [7] is 22.2%; in assay [8], -35.8% (active); in [9] it was -0.635% (active); in assay [10], 10.9%; in assay [11] it was 22.5%; in assay [12] it was 5.34% (active). In addition, the growth was -2.82% (active) in assay [13]; 18.3% in assay [14]; 4.81% (active) in assay [15]; 4.35% (active) in [16]; 18.6% in [17]; -10.2% (active) in [18]. Besides, the figures for the growth in assay [19] and in [20] were 32.9% and 19.4%, respectively.

`Cc1c(O)cc(-c2cnc(Nc3ccccc3)s2)c(O)c1C`: the growth in assay [1] was 105%; in assay [2], 87.2%; in assay [3], 107%; in assay [4], 99.2%; in [5] it was 99.5%; in [6], 105%. Moreover, the growth in assay [7] is 98.9%; in [8] it was 95%; in [9], 106%; in assay [10] it was 93.6%; in assay [11], 92.2%; in assay [12], 109%. Besides, the growth in [13] is 104%; in [14], 106%; in assay [15], 100%; in assay [16], 76%; in [17], 93.4%; in assay [18] it was 78.1%. In addition, the growth in assay [19] is 78.3%; in assay [20] it was 104%.

On to `COCCOc1cc2ncnc(N3CCN(c4ncc(S(=O)(=O)N5CCCCC5)cn4)CC3)c2cc1OCCOC`, for which the growth was 102% in assay [1]; 96.3% in assay [2]; 93.8% in assay [3]; 106% in [4]; 110% in assay [5]; 93.3% in assay [6]. Moreover, the growth in [7] is 99.6%; in [8], 107%; in assay [9], 101%; in assay [10], 97.8%; in assay [11], 89.9%; in assay [12], 109%. Besides, the growth in assay [13] is 110%; in [14] it was 96.2%; in assay [15], 97.7%; in assay [16], 88.7%; in assay [17], 102%; in assay [18] it was 95.3%. Besides, the growth is 87.4% in assay [19] and 112% in assay [20].

Take `CC(C)(C)[Si](C)(C)OC1[C@@H](CNC(=O)NC(=O)NC(N)=O)O[C@@H](n2cnc3c(NC(=O)Nc4ccccc4)ncnc32)[C@H]1O[Si](C)(C)C(C)(C)C` (stereo not given in full): the growth in [1] was 58.9%; in [2] it was 66.3%; in [3], 79%; in assay [4], 83.7%; in [5], 71.6%; in assay [6] it was 66.4%. Moreover, the growth in assay [7] is 73.1%; in [8], 95.4%; in [9] it was 94%; in [10] it was 68%; in [11], 94.8%; in assay [12], 10.5%. Besides, the growth in [13] was 84.1%; in assay [14], 98.3%; in assay [15] it was 69.1%; in assay [16] it was 41.5%; in assay [17], 91.8%; in assay [18], 87.8%. For the same molecule, the growth in assay [19] is 56%; in assay [20] it was 63.5%.
